Inconclusive results are not listed. Where a call stands in place of a potency, no number is given. Values without a mark were called inactive. Activity calls are given as the source filed them. Calls follow the shape of the dose curve; as a rule, active = well fitted cell-killing curve with a large enough effect; inconclusive = small, poorly fitted or top-dose-only effect, or effect the other way; inactive = flat fitted curve, though single readings scatter.

Experimental findings from PubChem BioAssay (NCATS) are described below.

In this assay the test system is CAOV3. Put plainly: Primary qHTS to identify gynecologic anti-cancer compounds using libraries of approved drugs and bioactive compounds (AID 1345084). Also: nearly all actives have a fitted effect of over 55% in size. The following applies: Gynecologic cancer cell panel viability, ATPlite luminescence, 48 h; series mostly up to 57.5 µM. The source says:
National Center for Advancing Translational Sciences [NCATS] Assay Overview: Chemotherapeutic drug responses vary from cancer to cancer and from patient to patient. These variations could be caused by a number of factors including patient genomic background, tumor mutations, tumor heterogeneity, and aspects of drug treatment. Chemotherapeutic drug resistance is also a common issue and can lead to ineffective treatment and patient death. Here we have profiled the cell killing effects of thousands of compounds to characterize the responses in three gynecological cancers, identify cancer-selective compounds, and understand the diversity of responses to these compounds from pan-cancer suppressors to single cell line selective compounds. In this assay, we screened a 7,914 compound drug library that included approved drug and bioactive compounds in six ovarian, three cervical, and […] placental cancer cell lines using the ATPlite assay for cell viability. […] The cervical cancer cell lines included HeLa, Ca Ski, and C-33 A. The placental cancer cell lines included JEG-3. HEK 293T cells were used as the control cell line to determine the selectivity index. ATPlite is a luminescence based assay reliant on the conversion of a luciferase substrate to light in the presence of ATP. As a cytotoxic compound will suppress growth and decrease the number of cells, the concentration of ATP will decrease, and less light signal will be detected in the well.
Assay Protocol Summary: 1,000 cells in 4 uL of media were dispensed into white, solid bottom 1536-well plates using a Multidrop Combi (Thermo Scientific). The Assay plates were incubated for 16 hours at 37 C with 5% CO2 in assay plates, followed by the addition of 23 nL of DMSO or drug dissolved in DMSO. Each compound was assayed in five concentrations (0.092, 0.46, 2.3, 11.5, and 57.5 uM), using the automated Wako 1536 Pin Tool workstation and incubated at 37 C with 5% CO2 48 hours. 4 uL of ATPlite, the ATP monitoring reagent, was then added to the each well of the assay plates using the Multidrop Combi reagent dispenser followed by incubation for 15 minutes at room temperature. The resulting luminescence was measured using the ViewLux plate reader.
In the case of `Cc1cc(O[C@@H]2O[C@H](COC(=O)CC(=O)O)[C@@H](O)[C@H](O)[C@H]2O)c(C(C)C)cc1O`, the Potency result was “inactive”. `CC(=O)[C@@H]1C[C@H](C(C)(C)O[C@@H]2O[C@H](CO)[C@@H](O)[C@H](O)[C@H]2O)CC[C@@]2(CO)OC(=O)C[C@@H]12`: the Potency entry is “inactive”. On the same count and under the same terms, in the case of `CCCN(CCN1CCN(c2ccccc2OC)CC1)C1CCc2ncsc2C1` (stereo not given) it was “inactive”; in that of `C/C(=C\CCC(C)(C)O)CCO[C@@H]1O[C@H](CO[C@@H]2O[C@@H](C)[C@H](O)[C@@H](O)[C@H]2O)[C@@H](O)[C@H](O)[C@H]1O`, “inactive”.

In the case of `C=C1[C@H]2CCC3[C@]4(C)CCC[C@@](C)(C(=O)O)C4CC[C@]3(C2)[C@H]1OC(C)=O` (stereo not given in full), the Potency entry is “inactive”. On to `OC[C@H]1O[C@@H](OCc2ccccc2)[C@H](O)[C@@H](O)[C@@H]1O`, for which the Potency result was “inactive”. Take `CC1=C(C)C(=O)OC(C(C)C2C(O)CC3C4C5OC5C5(O)CC(OC6OC(CO)C(OC7OC(C)C(O)C(O)C7O)C(O)C6O)CC(O)C5(C)C4CCC32C)C1` (stereo not given): the Potency entry is “inactive”. `C[C@@H]1O[C@@H](O[C@@H]2[C@@H](O)[C@H](O[C@@H]3[C@@H](O)[C@@H](O)[C@H](O[C@H]4[C@H](OC(=O)[C@]56CCC(C)(C)C[C@H]5C5=CCC7[C@@]8(C)C[C@H](O)[C@H](O[C@@H]9O[C@H](C(=O)O)[C@@H](O)[C@H](O)[C@H]9O)[C@@](C)(CO)C8[C@H](O)C[C@@]7(C)[C@]5(C)C[C@H]6O)O[C@@H](CO)[C@@H]4O)O[C@H]3C)OC[C@H]2O)[C@H](O)[C@H](O)[C@H]1O` (stereo not given in full): the activity change, negative = cytotoxicity is -1.08% [at 6.55 µM]. `COc1ccc(-n2c(SCC#N)nc3sc4c(c3c2=O)CCCC4)cc1`: the Potency result is “inactive”.

As for `C=C1CCC2C(C)(C(=O)OC)CCCC2(C)C1CCC1=CCOC1=O` (stereo not given), the Potency entry is “inactive”. Take `C=CC(C)(O)CC/C=C(\C)C1CC=C(C)C(=O)O1` (stereo not given): the Potency entry is “inactive”.

In the case of `COCC1OC(n2cnc3c(=O)[nH]cnc32)C(O)C1O` (stereo not given), the Potency entry was “inactive”. The same measure, in the same setting: as for `c1ccc2c(Nc3nnc(-c4ccncc4)s3)cccc2c1`, the entry is “inactive”. As to `O=C(O[C@H]1[C@H](Oc2ccc(O)cc2CO)O[C@H](CO)[C@@H](O)[C@@H]1O)c1ccccc1`, the Potency entry is “inactive”. Take `C=C(C)[C@@H]1CC[C@]2(C)CC[C@]3(C)C(CCC4[C@@]5(C)CC[C@H](O)C(C)(C)C5CC[C@]43C)C12` (stereo not given in full): the Potency entry was “inactive”. In the case of `CC(C)C1NC(=O)C2CCCN2C1=O` (stereo not given), the Potency entry was “inactive”.

With `CC(=O)O[C@@H](C[C@@H]1C=C(C)C(=O)O1)[C@H](C)[C@H]1CCC2[C@@]3(C)CC[C@H](O[C@@H]4O[C@H](CO)[C@@H](O)[C@H](O)[C@H]4O[C@@H]4O[C@@H](C)[C@H](O)[C@@H](O)[C@H]4O)C(C)(C)C3CC[C@@]2(C)[C@@]12COC(=O)C2` (stereo not given in full), the activity change, negative = cytotoxicity was 4.91% [at 11.6 µM]. `COC(=O)C(CC1(O)c2ccccc2N2C(=O)C(CC(C)C)NC21)n1cnc2ccccc2c1=O` (stereo not given): the Potency entry is “inactive”. As to `O=S(=O)(O)c1ccc(Nc2ncnc3c2ncn3[C@@H]2O[C@H](CO)[C@@H](O)[C@H]2O)cc1`, the Potency entry was “inactive”. Consider `CCOC(=O)COc1ccc2c(c1)C[C@@H](NC[C@H](O)c1cccc(Cl)c1)CC2`, for which the Potency entry is “inactive”. The same measure, in the same setting: in the case of `COC(=O)Cn1nc(-c2cccc(OC)c2)c2ccccc21` it was “inactive”; in that of `COC(=O)[C@H](O)[C@H]1C(C)(C)[C@H](OC(C)=O)[C@@]2(O)C(=O)[C@]1(C)C1CC[C@]3(C)C(CC(=O)O[C@H]3c3ccoc3)[C@]13O[C@@H]32` (stereo not given in full), “inactive”. Consider `CC(CCO)CCC1C2(C)CCCC(C)(C)C2CC[C@@]1(C)O` (stereo not given in full), for which the Potency entry was “inactive”. Still for that read-out and setting: as for `O=C(C[C@@H]1C(C(=O)O)=CO[C@@H](O[C@@H]2O[C@H](CO)[C@@H](O)[C@H](O)[C@H]2O)/C1=C\CO)OCCc1ccc(O)c(O)c1`, the entry is “inactive”; as for `OC[C@H]1O[C@@H](OC[C@H]2O[C@@H](OCc3ccccc3)[C@H](O)[C@@H](O)[C@@H]2O)[C@H](O)[C@@H](O)[C@@H]1O`, “inactive”; as for `CC(C)C1CCC(C(=O)N[C@@H](Cc2ccccc2)C(=O)O)CC1` (stereo not given in full), “inactive”. For the compound `CC1(C)CC[C@]2(C(=O)O)CC[C@]3(C)C(=CCC4[C@@]5(C)CC[C@H](O[C@@H]6O[C@H](C(=O)O)[C@@H](O)[C@H](O[C@@H]7O[C@H](CO)[C@H](O)[C@H](O)[C@H]7O)[C@H]6O[C@@H]6O[C@H](CO)[C@@H](O)[C@H](O)[C@H]6O)C(C)(C)C5CC[C@]43C)[C@@H]2C1` (stereo not given in full), the activity change, negative = cytotoxicity is 0.251% [at 6.55 µM]. With `CC(=O)O[C@@]1(C)[C@@H]2CC(=C(C)C)C(=O)C[C@@]2(C)CC[C@H]1OC(=O)C1(C)OC1C` (stereo not given in full), the Potency result is “inactive”.

As to `C=C1C(=O)OC2CC(COC(=O)C(C)C)=C(C(C)CCCOC(C)=O)[C@@H](OC(C)=O)C12` (stereo not given in full), the Potency entry is “inactive”. Same read-out and setting: as for `CC1(C)C[C@H]2C=C(C=O)[C@]3(C(=O)O)C[C@]3(C)[C@H]2C1`, the entry is “inactive”; as for `CC(=O)OC1C(C)C2C(OC3OC(CO)C(O)C(O)C3O)OC=C(C(=O)O)C2C1OC(=O)c1ccccc1` (stereo not given), “inactive”. As to `CC1(C)CC[C@]2(C(=O)OC3OC(CO)C(O)C(O)C3O)CC[C@]3(C)C(=CCC4[C@@]5(C)C[C@@H](O)[C@H](OC6OC(C(=O)O)C(O)C(O)C6O)C(C)(C)C5CC[C@]43C)[C@@H]2C1` (stereo not given in full), the activity change, negative = cytotoxicity was -8.39% [at 11.6 µM]. `COc1cc(C2Oc3c(OC)cc(/C=C/C(=O)OC4CC(O)(C(=O)O)CC(O)C4O)cc3C2CO)ccc1O` (stereo not given): the Potency result is “inactive”. Turning to `CC(C)N(CCCNC(=O)Nc1ccc(C(C)(C)C)cc1)C[C@H]1O[C@@H](n2ccc3c(N)ncnc32)[C@H](O)[C@@H]1O`, the Potency result is “inactive”. On the same count and under the same terms, as for `C/C(=C\C(=O)C[C@@]12C(=O)O[C@]3(C)CC[C@H]1C[C@H]23)C(N)=O`, the entry is “inactive”; as for `CC(=O)NC(C(=O)OC1CCC(C)(C)C2CC=C3C(=O)OCC3C12C)C(C)C` (stereo not given), “inactive”; as for `O=C(CC1CC(c2ccc(F)cc2F)=NO1)N1CCOCC1` (stereo not given), “inactive”. Turning to `COC1CC(O[C@H]2CC[C@@]3(C)C(=CC[C@]4(O)C3[C@H](O)[C@@H](O)[C@]3(C)[C@@H]([C@H](C)O)CC[C@@]34O)C2)OC(C)C1OC1CC(OC)C(OC2CC(OC)C(OC3OC(C)C(OC4OC(CO)C(O)C(O)C4O)C(OC)C3O)C(C)O2)C(C)O1` (stereo not given in full), the activity change, negative = cytotoxicity was 14.6% [at 11.6 µM]. On to `CC[C@@H](C)[C@H](N)C(=O)N1Cc2ccccc2C1`, for which the Potency entry was “inactive”. With `C/C=C(\C)C(=O)OCC1OC(OC2OC(CO)C(O)C(O)C2O)C(O)C(O)C1O` (stereo not given), the Potency entry was “inactive”.
